The source of these data is the supplement of paper PMC7724964.

Sequence of KPNB1 1-876 IBN_N+Arm (domain begin residue: 1, domain end residue: 876), Q14974 (Q14974 whole entry, the tested form may be a part): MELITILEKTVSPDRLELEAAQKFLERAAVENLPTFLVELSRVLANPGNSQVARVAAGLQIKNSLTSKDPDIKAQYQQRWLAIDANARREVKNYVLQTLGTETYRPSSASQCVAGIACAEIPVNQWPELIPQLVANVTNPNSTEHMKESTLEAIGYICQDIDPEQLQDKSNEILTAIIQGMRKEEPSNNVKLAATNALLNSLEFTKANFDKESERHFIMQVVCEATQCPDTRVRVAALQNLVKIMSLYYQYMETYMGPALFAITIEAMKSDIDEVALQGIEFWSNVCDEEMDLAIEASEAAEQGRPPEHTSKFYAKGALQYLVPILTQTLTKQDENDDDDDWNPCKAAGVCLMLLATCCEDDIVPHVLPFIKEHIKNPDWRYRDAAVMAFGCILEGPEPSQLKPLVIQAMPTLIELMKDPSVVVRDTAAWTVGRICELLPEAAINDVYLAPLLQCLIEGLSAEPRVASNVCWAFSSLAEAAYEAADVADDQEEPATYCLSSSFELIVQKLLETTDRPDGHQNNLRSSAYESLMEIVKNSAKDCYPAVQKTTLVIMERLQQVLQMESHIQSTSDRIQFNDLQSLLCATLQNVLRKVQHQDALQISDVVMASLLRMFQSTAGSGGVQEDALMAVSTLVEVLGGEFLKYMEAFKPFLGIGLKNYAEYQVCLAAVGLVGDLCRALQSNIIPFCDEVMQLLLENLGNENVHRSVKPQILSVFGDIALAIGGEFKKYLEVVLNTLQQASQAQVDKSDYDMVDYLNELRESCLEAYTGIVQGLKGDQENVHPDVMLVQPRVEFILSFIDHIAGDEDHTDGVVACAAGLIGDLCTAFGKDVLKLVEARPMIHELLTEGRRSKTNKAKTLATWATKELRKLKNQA
Sequence of KDM6A 1-520 TPR_8 (domain begin residue: 1, domain end residue: 520), O15550 (O15550 whole entry): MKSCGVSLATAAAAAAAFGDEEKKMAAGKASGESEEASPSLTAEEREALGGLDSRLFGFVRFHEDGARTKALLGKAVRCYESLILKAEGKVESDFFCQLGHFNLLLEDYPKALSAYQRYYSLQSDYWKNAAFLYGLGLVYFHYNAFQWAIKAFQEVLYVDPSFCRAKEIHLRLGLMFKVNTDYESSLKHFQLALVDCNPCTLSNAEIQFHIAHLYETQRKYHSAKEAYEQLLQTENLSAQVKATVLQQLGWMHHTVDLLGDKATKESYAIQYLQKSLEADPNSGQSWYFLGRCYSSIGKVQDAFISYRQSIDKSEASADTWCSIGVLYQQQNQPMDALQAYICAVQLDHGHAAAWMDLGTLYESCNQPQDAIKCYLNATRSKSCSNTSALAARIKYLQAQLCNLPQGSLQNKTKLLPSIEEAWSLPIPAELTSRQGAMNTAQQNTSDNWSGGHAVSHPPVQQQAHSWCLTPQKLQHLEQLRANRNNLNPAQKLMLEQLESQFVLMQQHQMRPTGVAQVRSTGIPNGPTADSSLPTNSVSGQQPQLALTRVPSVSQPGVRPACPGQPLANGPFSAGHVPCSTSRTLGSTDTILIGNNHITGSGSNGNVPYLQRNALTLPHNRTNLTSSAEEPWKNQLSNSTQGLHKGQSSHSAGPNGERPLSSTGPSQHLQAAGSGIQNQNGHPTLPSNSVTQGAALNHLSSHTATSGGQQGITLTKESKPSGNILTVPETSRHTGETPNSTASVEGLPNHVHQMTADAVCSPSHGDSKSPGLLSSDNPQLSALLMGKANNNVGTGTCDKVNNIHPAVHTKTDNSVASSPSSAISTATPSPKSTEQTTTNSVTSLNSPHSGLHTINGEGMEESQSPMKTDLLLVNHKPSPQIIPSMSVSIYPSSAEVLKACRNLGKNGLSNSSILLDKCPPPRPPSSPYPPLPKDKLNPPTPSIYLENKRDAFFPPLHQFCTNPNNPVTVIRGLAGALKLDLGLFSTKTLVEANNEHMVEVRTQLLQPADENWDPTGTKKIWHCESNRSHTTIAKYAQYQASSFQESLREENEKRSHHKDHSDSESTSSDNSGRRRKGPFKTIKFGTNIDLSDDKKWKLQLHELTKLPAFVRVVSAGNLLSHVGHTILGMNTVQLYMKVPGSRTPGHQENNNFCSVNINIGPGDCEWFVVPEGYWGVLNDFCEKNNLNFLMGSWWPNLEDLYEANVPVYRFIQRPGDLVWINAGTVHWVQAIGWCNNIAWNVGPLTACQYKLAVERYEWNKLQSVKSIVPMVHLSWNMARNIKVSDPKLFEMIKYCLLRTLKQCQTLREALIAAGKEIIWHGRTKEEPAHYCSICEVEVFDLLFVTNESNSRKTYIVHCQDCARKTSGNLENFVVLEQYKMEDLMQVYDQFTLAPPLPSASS
Sequence of SETD1A 2-220 RRM_1 (domain begin residue: 2, domain end residue: 220), O15047 (O15047 whole entry): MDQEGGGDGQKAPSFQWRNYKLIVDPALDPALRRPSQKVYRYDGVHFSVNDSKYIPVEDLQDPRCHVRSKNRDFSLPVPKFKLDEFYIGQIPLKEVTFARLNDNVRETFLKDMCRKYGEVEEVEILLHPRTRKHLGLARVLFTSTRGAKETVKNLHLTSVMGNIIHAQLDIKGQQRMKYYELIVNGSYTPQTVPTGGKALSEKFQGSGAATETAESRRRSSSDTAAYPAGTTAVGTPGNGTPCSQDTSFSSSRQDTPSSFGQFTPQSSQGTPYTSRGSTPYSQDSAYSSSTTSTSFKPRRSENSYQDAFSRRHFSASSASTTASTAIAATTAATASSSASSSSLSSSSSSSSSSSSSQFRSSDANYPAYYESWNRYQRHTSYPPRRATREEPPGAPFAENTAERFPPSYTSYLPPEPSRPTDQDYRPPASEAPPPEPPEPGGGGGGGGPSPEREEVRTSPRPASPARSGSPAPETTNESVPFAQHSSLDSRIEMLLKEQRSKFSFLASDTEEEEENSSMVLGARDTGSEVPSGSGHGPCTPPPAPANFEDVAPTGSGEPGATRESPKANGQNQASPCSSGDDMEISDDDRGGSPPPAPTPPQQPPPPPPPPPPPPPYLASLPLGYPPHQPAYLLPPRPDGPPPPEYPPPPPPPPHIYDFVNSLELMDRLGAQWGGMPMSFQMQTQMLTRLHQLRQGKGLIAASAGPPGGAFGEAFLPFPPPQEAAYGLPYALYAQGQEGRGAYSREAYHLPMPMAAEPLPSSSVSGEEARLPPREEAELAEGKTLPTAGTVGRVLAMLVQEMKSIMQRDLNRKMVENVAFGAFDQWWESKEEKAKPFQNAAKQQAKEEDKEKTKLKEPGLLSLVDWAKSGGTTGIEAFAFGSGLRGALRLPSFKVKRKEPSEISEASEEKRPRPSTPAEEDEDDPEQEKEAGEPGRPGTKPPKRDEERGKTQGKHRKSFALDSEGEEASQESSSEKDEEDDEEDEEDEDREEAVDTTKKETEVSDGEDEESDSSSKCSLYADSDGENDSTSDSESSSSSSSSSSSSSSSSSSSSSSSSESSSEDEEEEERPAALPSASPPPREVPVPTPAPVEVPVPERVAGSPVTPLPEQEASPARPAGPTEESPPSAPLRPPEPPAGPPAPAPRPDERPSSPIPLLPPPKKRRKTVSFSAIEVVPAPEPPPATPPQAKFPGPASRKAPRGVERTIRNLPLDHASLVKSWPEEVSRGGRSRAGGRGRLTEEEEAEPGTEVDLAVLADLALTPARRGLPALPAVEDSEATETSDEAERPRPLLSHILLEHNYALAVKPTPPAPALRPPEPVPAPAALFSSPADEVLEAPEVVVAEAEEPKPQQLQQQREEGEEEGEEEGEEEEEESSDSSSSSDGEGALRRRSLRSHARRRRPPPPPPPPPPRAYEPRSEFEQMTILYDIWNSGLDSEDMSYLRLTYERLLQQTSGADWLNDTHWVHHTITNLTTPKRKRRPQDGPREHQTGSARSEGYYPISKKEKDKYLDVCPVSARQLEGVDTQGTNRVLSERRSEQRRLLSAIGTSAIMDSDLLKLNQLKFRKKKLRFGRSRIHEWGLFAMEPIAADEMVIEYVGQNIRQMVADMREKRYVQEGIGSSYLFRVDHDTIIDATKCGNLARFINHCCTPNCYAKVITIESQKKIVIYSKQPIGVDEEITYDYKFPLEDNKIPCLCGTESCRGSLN

The target of the first assay is KPNB1 1-876 IBN_N+Arm (domain begin residue: 1, domain end residue: 876), Q14974. In words: phage ELISA signal ratio (GST-PRM binding over GST background); higher = stronger binding of peptide-phage to the PRM. The gist of the method:
(§1)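 Approximately 48 individual clones from selection rounds 4 and 5 were tested by phage ELISA, and those scoring positive were sequenced. They came from five rounds of selecting an M13 phage library of randomized, cysteine-free, glycine-flanked hexadecapeptides on the gene-8 major coat protein against human peptide recognition domains fused to the C-terminus of glutathione S-transferase (GST) in 96-well plates. Each figure in the table is the ELISA signal on the GST-domain fusion relative to the signal on GST alone.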
Consider WDWVVREMSFDEVFIF, for which the “phage ELISA signal ratio” value was found to be 20.4.

YDFGPFMGVGAPSFQF: the “phage ELISA signal ratio” value was 9.88.

With WISFPFSDWQGDLFTF, the “phage ELISA signal ratio” value came out at 10.3.

As to WQMWTPLGDLDQIYTF, the “phage ELISA signal ratio” value amounted to 16.1.

For the molecule PHEFQWALWPSGVFVF, the “phage ELISA signal ratio” value was found to be 14.

As for PSEWENYMSVGDIFIF, the “phage ELISA signal ratio” value was 16.9.

Regarding LDWMSMFDDYSSLFSV, the “phage ELISA signal ratio” value came to 16.8.

The target of a further assay is T1, KAT8 2-458 Tudor-knot+MOZ_SAS (domain begin residue: 2, domain end residue: 458), Q9H7Z6.
T1 chain: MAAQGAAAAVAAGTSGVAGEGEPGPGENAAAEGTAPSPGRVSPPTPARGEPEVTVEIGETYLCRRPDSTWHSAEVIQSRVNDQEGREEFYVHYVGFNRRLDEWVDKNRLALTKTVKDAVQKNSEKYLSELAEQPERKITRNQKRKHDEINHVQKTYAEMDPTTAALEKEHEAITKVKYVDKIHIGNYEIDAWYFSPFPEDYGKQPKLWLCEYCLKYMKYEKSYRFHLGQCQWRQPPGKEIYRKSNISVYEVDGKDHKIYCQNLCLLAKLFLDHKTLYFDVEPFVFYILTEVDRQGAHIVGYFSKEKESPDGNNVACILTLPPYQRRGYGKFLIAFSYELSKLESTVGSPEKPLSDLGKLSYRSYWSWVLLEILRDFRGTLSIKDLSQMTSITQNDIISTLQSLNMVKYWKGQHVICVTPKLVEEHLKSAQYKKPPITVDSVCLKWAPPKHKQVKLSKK
The description is as above. An outline of the steps:
as §1
As to YIDHMYDVVMYEEIEW, the “phage ELISA signal ratio” value was 3.94.

Another assay deals with T2, TDRD1 261-449 TUDOR (domain begin residue: 261, domain end residue: 449), Q9BXT4.
T2 chain: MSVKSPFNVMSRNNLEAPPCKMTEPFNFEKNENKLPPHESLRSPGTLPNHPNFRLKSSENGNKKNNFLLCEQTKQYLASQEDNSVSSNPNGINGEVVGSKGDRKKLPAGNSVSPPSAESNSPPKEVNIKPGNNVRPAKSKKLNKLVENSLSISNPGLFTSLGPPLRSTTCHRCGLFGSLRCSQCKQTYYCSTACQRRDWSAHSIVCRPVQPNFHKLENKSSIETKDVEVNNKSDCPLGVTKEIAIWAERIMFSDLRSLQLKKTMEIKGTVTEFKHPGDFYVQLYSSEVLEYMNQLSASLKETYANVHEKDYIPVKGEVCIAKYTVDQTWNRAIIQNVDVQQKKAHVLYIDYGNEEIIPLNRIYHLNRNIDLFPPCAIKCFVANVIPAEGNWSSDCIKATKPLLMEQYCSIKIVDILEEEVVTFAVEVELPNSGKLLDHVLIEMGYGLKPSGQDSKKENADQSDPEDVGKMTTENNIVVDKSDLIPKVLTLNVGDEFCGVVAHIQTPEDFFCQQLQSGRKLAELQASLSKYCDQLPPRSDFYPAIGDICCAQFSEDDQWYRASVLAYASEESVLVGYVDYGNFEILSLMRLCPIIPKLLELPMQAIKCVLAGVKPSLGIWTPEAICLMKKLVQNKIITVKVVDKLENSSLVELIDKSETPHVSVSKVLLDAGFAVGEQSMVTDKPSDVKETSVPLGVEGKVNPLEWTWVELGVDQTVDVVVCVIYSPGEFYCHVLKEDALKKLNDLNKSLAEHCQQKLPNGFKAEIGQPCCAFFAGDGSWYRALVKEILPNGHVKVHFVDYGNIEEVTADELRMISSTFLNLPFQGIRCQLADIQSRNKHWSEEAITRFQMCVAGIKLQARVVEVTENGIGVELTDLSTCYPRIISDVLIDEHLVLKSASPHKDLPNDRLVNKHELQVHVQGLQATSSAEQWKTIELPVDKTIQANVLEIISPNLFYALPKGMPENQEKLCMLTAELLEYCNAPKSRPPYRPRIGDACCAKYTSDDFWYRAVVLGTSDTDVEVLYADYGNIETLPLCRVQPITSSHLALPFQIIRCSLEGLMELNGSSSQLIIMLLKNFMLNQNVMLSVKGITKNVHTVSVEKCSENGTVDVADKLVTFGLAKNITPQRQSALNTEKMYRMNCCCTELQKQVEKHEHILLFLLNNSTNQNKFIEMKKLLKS
The description is as above. The gist of the method: as §1
With YIDHMYDVVMYEEIEW, the “phage ELISA signal ratio” value is 8.98.

Another assay addresses KDM6A 1-520 TPR_8 (domain begin residue: 1, domain end residue: 520), O15550. The assay is described as above. An outline of the steps: as §1
As to VEVDYFNSMYEAMSFM, the “phage ELISA signal ratio” value is 4.78.

On to YHWDNLLEPTIQTYMG, for which the “phage ELISA signal ratio” value was found to be 7.69.

In the case of MDMIWDQILPDQFLSK, the “phage ELISA signal ratio” value turned out to be 6.37.

Regarding YMEMVWDTIQIQPPQD, the “phage ELISA signal ratio” value turned out to be 6.38.

As to HYMEMLYEQLAISQAI, the “phage ELISA signal ratio” value came out at 5.05.

Consider NYIEHMYDSMMYGSMT, for which the “phage ELISA signal ratio” value came out at 8.78.

The target in another assay is HSPA9 438-651 HSP70 (domain begin residue: 438, domain end residue: 651), P38646. The assay is described as above. An outline of the steps: as §1
Sequence of HSPA9 438-651 HSP70 (domain begin residue: 438, domain end residue: 651), P38646 (P38646 whole entry): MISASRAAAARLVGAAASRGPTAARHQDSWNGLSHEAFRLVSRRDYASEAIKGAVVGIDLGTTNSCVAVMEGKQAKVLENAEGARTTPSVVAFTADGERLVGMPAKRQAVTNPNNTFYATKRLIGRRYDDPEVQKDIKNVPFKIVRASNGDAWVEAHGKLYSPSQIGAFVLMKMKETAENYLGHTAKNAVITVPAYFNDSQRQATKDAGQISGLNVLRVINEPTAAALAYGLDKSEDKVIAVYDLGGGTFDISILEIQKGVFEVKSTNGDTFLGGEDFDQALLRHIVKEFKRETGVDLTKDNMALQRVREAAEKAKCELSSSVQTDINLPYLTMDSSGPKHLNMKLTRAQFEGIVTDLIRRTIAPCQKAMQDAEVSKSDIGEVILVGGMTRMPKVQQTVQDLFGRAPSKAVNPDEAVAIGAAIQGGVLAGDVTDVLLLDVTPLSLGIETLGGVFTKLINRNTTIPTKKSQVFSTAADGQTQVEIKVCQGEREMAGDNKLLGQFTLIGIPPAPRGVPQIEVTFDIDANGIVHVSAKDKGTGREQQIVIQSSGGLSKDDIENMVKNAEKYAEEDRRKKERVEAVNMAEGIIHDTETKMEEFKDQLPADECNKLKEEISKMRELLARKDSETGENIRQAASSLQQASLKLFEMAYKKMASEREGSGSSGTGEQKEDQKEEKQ
Turning to DLQQWIIDFYIHSMET, the “phage ELISA signal ratio” value is 20.6.

For PYGLTAEGYERFLWLV, the “phage ELISA signal ratio” value was found to be 28.

With VFTFTMSWDAWEYILY, the “phage ELISA signal ratio” value stood at 18.4.

With VITMDQSQWDDVMFWL, the “phage ELISA signal ratio” value was 27.3.

With YFTMDHDAWHYFQLYA, the “phage ELISA signal ratio” value amounted to 20.2.

With STEFFYDWGYWEQMIE, the “phage ELISA signal ratio” value amounted to 19.8.

Another assay deals with KARS 71-214 tRNA_anti-codon (domain begin residue: 71, domain end residue: 214), Q15046. Described as above. An outline of the steps: as §1
Consider ETWADYFNVPISWIHE, for which the “phage ELISA signal ratio” value is 18.1.

Another assay addresses T3, LBR 1-67 LBR_tudor (domain begin residue: 1, domain end residue: 67), Q14739.
T3 chain: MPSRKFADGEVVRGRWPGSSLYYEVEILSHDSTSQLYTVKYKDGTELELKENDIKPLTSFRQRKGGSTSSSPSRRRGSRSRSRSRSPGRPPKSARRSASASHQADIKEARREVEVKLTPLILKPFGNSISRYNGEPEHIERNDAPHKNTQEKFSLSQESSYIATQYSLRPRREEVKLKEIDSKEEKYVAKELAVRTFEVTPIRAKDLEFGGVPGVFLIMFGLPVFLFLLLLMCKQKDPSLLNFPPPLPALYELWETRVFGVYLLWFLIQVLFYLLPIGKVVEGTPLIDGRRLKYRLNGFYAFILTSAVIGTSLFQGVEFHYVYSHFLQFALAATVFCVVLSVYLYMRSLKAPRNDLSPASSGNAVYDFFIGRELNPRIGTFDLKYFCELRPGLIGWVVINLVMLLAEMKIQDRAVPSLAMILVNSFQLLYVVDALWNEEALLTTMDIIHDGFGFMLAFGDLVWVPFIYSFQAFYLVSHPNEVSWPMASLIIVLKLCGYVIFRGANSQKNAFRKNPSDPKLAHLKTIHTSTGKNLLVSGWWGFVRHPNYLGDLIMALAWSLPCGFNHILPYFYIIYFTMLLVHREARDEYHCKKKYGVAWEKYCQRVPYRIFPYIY
Described as above. The gist of the method:
as §1
With FHGIWVQDELRVWMMD, the “phage ELISA signal ratio” value is 8.63.

As for YNFIESMYTMEPMPMH, the “phage ELISA signal ratio” value was determined as 3.33.

Another assay concerns the target KMT2C 995-1055 PHD (domain begin residue: 995, domain end residue: 1055). The description is as above. The gist of the method:
as §1
As for SIKGIYIDDVLRLIDQ, the “phage ELISA signal ratio” value is 6.63.

A further assay addresses KMT2C 1055-1137 PHD (domain begin residue: 1055, domain end residue: 1137). Described as above. An outline of the steps: as §1
For FETLEVIPGLGEFFKQ, the “phage ELISA signal ratio” value was 6.9.

The target of a further assay is T4, IRS1 157-267 IRS (domain begin residue: 157, domain end residue: 267), P35568.
T4 chain: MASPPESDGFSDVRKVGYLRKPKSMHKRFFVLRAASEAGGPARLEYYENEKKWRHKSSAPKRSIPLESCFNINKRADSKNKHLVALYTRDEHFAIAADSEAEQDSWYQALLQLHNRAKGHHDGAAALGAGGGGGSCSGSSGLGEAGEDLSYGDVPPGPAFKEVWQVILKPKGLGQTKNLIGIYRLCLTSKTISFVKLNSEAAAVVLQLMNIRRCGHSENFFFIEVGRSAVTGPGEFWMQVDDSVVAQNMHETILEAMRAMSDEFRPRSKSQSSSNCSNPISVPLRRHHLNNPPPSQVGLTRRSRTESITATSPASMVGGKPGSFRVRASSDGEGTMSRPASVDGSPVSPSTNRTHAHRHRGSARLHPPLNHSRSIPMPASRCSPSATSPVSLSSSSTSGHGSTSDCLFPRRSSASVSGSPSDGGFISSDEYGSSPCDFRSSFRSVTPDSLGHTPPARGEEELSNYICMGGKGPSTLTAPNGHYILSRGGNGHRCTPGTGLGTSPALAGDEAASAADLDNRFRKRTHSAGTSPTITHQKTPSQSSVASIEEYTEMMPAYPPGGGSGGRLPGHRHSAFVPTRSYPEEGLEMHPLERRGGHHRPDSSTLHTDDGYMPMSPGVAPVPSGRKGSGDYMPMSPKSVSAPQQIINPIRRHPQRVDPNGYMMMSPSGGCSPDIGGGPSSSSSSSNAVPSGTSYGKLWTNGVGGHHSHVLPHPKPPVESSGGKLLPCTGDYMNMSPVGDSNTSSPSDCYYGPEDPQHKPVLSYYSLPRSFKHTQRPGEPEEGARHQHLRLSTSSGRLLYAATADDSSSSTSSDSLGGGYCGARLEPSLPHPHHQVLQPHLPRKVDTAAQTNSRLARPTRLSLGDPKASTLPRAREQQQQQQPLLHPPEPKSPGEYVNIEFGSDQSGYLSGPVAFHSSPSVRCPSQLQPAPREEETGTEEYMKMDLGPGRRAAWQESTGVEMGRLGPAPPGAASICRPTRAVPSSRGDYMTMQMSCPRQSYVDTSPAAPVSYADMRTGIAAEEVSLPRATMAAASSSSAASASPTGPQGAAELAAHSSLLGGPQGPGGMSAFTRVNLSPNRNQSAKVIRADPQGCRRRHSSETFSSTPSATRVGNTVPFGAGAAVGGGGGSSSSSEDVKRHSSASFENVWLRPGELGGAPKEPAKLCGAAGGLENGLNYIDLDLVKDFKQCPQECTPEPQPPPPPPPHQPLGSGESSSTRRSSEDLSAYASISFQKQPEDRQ
The assay is described as above. The gist of the method:
as §1
Regarding GYENWIPEGYRWQDWK, the “phage ELISA signal ratio” value amounted to 18.

The target of a further assay is T5, RARA 175-421 Hormone_recep (domain begin residue: 175, domain end residue: 421), P10276.
T5 chain: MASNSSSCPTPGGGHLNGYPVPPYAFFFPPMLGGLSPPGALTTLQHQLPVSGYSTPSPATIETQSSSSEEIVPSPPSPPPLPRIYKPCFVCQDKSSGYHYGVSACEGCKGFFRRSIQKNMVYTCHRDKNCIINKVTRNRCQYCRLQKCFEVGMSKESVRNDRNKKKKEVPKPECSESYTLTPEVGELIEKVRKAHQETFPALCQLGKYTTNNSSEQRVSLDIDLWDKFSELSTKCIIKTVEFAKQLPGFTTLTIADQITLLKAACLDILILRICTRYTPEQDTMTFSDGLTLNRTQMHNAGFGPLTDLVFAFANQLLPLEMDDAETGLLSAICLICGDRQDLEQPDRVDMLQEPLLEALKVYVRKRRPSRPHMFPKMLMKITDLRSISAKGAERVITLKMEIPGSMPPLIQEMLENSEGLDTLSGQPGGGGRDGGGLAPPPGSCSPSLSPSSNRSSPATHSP
The description is as above. An outline of the steps: as §1
Regarding STEFFYDWGYWEQMIE, the “phage ELISA signal ratio” value was 9.16.

The next assay has as its target SETD1A 2-220 RRM_1 (domain begin residue: 2, domain end residue: 220), O15047. The assay is described as above. The gist of the method:
as §1
On to YNFIESMYTMEPMPMH, for which the “phage ELISA signal ratio” value worked out at 4.24.

A further assay has as its target T6, ZGPAT 120-268 zf-CCCH+TUDOR (domain begin residue: 120, domain end residue: 268), Q8N5A5.
T6 chain: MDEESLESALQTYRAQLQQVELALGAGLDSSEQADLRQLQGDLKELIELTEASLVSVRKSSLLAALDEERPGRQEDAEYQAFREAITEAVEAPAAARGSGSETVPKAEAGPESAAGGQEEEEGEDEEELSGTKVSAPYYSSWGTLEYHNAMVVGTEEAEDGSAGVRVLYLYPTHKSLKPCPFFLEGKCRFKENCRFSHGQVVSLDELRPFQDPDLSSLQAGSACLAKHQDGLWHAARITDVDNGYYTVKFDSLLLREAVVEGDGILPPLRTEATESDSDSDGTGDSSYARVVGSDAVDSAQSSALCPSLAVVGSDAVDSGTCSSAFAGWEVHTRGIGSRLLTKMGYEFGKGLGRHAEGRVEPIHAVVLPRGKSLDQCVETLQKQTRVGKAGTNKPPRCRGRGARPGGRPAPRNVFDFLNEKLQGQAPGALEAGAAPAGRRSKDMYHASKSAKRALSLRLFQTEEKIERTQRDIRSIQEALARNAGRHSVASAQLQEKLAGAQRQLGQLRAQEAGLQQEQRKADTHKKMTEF
The assay is described as above. The gist of the method:
as §1
For the molecule YNFIESMYTMEPMPMH, the “phage ELISA signal ratio” value amounted to 3.65.
